In PubChem BioAssay (EPA / NIEHS):
Calls of active or inactive are those of the source. How the source made its calls: active means hit-call score of the fitted dose curve at least 0.9, where 1 is the maximum; inactive means score below 0.9.

These compounds were tested on solute carrier (SLCO1B1), SLCO1B1 (gene 10599) (assay: LTEA_HepaRG_SLCO1B1: Life Technologies and Expression Analysis (LTEA) Assay for solute carrier (SLCO1B1) using HepaRG (AID 2283530)). Details: mRNA level, 48 h; actives raise or lower the signal.
Description: LTEA_HepaRG is a cell based, multiplexed-readout assay that uses HepaRG, a human liver cell line, with measurements taken at 48 hours after chemical dosing on a 96-well plate.LTEA_HepaRG_SLCO1B1 is one of 102 assay component(s) measured in the LTEA HepaRG cell culture assay. It is a marker of NR mediated transport.Data from the assay component LTEA_HepaRG_SLCO1B1 was analyzed into 1 endpoint. This assay endpoint, LTEA_HepaRG_SLCO1B1, was analyzed with bidirectional fitting relative to DMSO as the negative control and baseline of activity. Using a type of inducible reporter, measures of mRNA induction for gain or loss-of-signal activity can be used to understand regulation of transcription factor activity. To generalize the intended target to other relatable targets, this assay endpoint is annotated to the transporter intended target family, where the subfamily is organic anion transporter.
A total of 1060 chemcials from the ToxCast library were tested in eight-point concentration-response experiments. Cell culture and cytotoxicity assays were conducted at Thermo Fisher Scientific's Custom Services facility (Madison, WI). A single lot of human HepaRG cells (Thermo Fisher Scientific, Frederick, MD) was used for the cell culture experiments. 96-well format collagen type I coated plates of human HepaRG cells were prepared using established methods. Briefly, cryopreserved HepaRG cells were thawed, plated at a density of approximately 100,000 cells/well in HepaRG Thaw, Plate, and General Purpose media (HPRG770, Thermo Fisher Scientific), and incubated for 48 hours. 0.5% DMSO was selected as vehicle control to balance the requisite need of DMSO in HepaRG cultures to maintain differentiation (for example, baseline metabolism, proportions of hepatocytes vs. cholangiocytes), while enabling further hepatic receptor pathway activation (for example, PXR and CAR) in response to chemical exposure. 48 hours after plating, the culture medium was replaced with HepaRG Serum-Free Incudtion Media. Cells were exposed to each test chemical in duplicate and maintained in CO2 incubators for another 48 hours. Chemical plates were thawed to room temperature and 200x concentrations of treatment groups were prepared. 8-point conentration-reponse curves were made with the highest exposure at 100 uM, followed by half-log dilutions, all in 0.5% DMSO. Each test plate contained variouse controls, induction positive controls (1mM phenobarbital), cytotoxicity positive controls ([…] aflatoxin B1), vehicle controls (0.5% DMSO), and total lysis controls (0.5% DMSO). Cell morphology images were taken using an Essen IncuCyte FLR automated microscope, with six 96-well plates imaged in about 24 minutes. Images were captured and exported and JPEG files. Spent culture media was transfered to black-well plates for the LDH assay, and remaining media was sorted at -80 C for later use. Cells were treated with RLT buffer and frozen until shipped for gene expression analysis. Total RNA was isolated from the cell suspension in 75 uL of Buffer RLT (Qiagen, Germantown, MD 20874) by Quintiles/Expression Analysis (Durham, NC) using a custom isolation procedure. Total RNA from each plate well was transferred to a preamplification plate. Fluidigm's 96.96 Dynamic ArrayTM (Fluidigm, Amsterdam, the Netherlands) technology was used for gene expression analyses by quantitative reverse transcription polymerase chain reaction (qRT-PCR, performed by Quintiles/Expression Analysis, Durham, NC)89. Standard TaqManTM Assays (Applied Biosystems/ThermoFisher Scientific, Foster City, CA) were used to assess the expression of 93 genes selected based on their selectivity and sensitivity to important hepatic receptors known to be modulated by environmental chemicals; importance in human hepatocyte functionality; and hepatotoxicity. […]

Compound | outcome | AC50
ClC1(Cl)C2(Cl)C3(Cl)C4(Cl)C(Cl)(Cl)C5(Cl)C3(Cl)C1(Cl)C5(Cl)C24Cl (stereo unspecified) | inactive | –
CCN1CCC2(CC1)COc1cc3c(cc12)N(C(=O)c1ccc(-c2ccc(-c4nnc(C)o4)cc2C)cc1)CC3 | inactive | –
CC(C)(c1ccccc1)c1ccc(O)c(C(C)(C)c2ccccc2)c1 | – | 74.4 µM (active)
COc1cc(-c2ccc(N)c(OC)c2)ccc1N | inactive | –
O=C(O)C(F)(F)C(F)(F)C(F)(F)C(F)(F)C(F)(F)C(F)(F)C(F)(F)C(F)(F)C(F)(F)C(F)(F)F | inactive | –
CC(=O)[O][Hg][c]1ccccc1 | inactive | –
Cn1sc(Cl)cc1=O | inactive | –
NC(=O)O | inactive | –
C[C@@H]1C[C@@H]([C@H](O)CC2CC(=O)NC(=O)C2)C(=O)[C@@H](C)C1 | – | 16.4 µM (active)
O=C(O)C(Cl)(Cl)Cl | inactive | –
C=CC(=O)OCCCCCC(C)C | inactive | –
Cc1ccccc1N | inactive | –
CCC(=O)C(CC(C)N(C)C)(c1ccccc1)c1ccccc1 (stereo unspecified) | inactive | –
O=C1C2(Cl)C3(Cl)C4(Cl)C(Cl)(Cl)C5(Cl)C3(Cl)C1(Cl)C5(Cl)C24Cl (stereo unspecified) | – | 93.5 µM (active)
O=[N+]([O-])c1ccc(O)c([N+](=O)[O-])c1 | – | 20.4 µM (active)
C[C@]12CCC(=O)C[C@@H]1CC[C@@H]1[C@@H]2CC[C@]2(C)[C@@H](O)CC[C@@H]12 | inactive | –

Compound | outcome | AC50
C=C(C)C(=O)[O][Sn]([CH2]CCC)([CH2]CCC)[CH2]CCC | – | 2.57 µM (active)
O=C(Nc1ccc2[nH]ccc2c1)c1cc2cc(F)ccc2n1Cc1cccc(F)c1 | – | 36.1 µM (active)
O=c1[nH]c(=O)[nH]c(=O)[nH]1 | inactive | –
CN(C)N=O | inactive | –
O=C(O)C(F)(F)C(F)(F)C(F)(F)C(F)(F)C(F)(F)C(F)(F)F | inactive | –
CCOP(=S)(OCC)Oc1nc(Cl)c(Cl)cc1Cl | inactive | –
CCCCCCCCc1ccc(O)cc1 | inactive | –
CC12CC1(C)C(=O)N(c1cc(Cl)cc(Cl)c1)C2=O (stereo unspecified) | inactive | –
CCC(C)(C)c1ccc(O)c(C(C)(C)CC)c1 | inactive | –
Oc1cccc2cccnc12 | inactive | –
CC(C)(C)CC(C)(C)c1ccc(O)cc1 | inactive | –
CCOP(=S)(OCC)SCSP(=S)(OCC)OCC | inactive | –
ClCC(Cl)CCl | inactive | –
CC(C)(OO)c1ccccc1 | inactive | –
CC(C)(C)c1cc(O)ccc1O | inactive | –
